Test results: publication PMC11006913
Positions count from the first letter of the chain named.

Experiments:
Test in all cases: PBM; 200 nM protein, PBS
Details in all cases: dsDNA, one strand shown
HESX1 [1] = biological target: HESX1 (Homo sapiens, UniProt Q9UBX0 95-180, R165K)
HOXA4 [2] = biological target: HOXA4 (Homo sapiens, UniProt Q00056 201-287, W262R)
HOXC10 [3] = biological target: HOXC10 (Homo sapiens, UniProt Q9NYD6 254-340)
HESX1 [4] = biological target: HESX1 (Homo sapiens, UniProt Q9UBX0 95-180)
HOXA2 [5] = biological target: HOXA2 (Homo sapiens, UniProt O43364 129-215, R185T)
HOXA4 [6] = biological target: HOXA4 (Homo sapiens, UniProt Q00056 201-287, R217L)
NKX2-6 = biological target: T1, NKX2-6 (Homo sapiens, UniProt A6NCS4 118-204, R150C)
T1 sequence: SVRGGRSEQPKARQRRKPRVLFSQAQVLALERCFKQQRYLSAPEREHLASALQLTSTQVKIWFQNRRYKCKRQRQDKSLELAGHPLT

ALX1 [7] = biological target: ALX1 (Homo sapiens, UniProt Q15699 118-204, L144V)
HOXA2 [8] = biological target: HOXA2 (Homo sapiens, UniProt O43364 129-215, R185K)
ALX1 [9] = biological target: ALX1 (Homo sapiens, UniProt Q15699 118-204, L144R)
HOXA4 [10] = biological target: HOXA4 (Homo sapiens, UniProt Q00056 201-287)
HOXC10 [11] = biological target: HOXC10 (Homo sapiens, UniProt Q9NYD6 254-340, K271E)
HESX1 [12] = biological target: HESX1 (Homo sapiens, UniProt Q9UBX0 95-180, R109Q)
HESX1 [13] = biological target: HESX1 (Homo sapiens, UniProt Q9UBX0 95-180, P111T)
HESX1 [14] = biological target: HESX1 (Homo sapiens, UniProt Q9UBX0 95-180, F115L)
HOXA2 [15] = biological target: HOXA2 (Homo sapiens, UniProt O43364 129-215, Y150S)
ALX1 [16] = biological target: ALX1 (Homo sapiens, UniProt Q15699 118-204)
HOXA4 [17] = biological target: HOXA4 (Homo sapiens, UniProt Q00056 201-287, W262F)
HOXA2 [18] = biological target: HOXA2 (Homo sapiens, UniProt O43364 129-215)
SIX6 [19] = biological target: T2, SIX6 (Homo sapiens, UniProt O95475 114-200, L167I)
T2 sequence: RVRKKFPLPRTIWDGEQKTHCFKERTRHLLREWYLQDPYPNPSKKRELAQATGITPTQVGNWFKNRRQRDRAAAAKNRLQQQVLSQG

SIX6 [20] = biological target: T3, SIX6 (Homo sapiens, UniProt O95475 114-200, L143V)
T3 sequence: T2 sequence with L30V, I54L

SIX6 [21] = biological target: T4, SIX6 (Homo sapiens, UniProt O95475 114-200, H141N)
T4 sequence: T2 sequence with H28N, I54L

SIX6 [22] = biological target: T5, SIX6 (Homo sapiens, UniProt O95475 114-200, T165P)
T5 sequence: T2 sequence with T52P, I54L

SIX6 [23] = biological target: T6, SIX6 (Homo sapiens, UniProt O95475 114-200, L167M)
T6 sequence: T2 sequence with I54M

SIX6 [24] = biological target: T7, SIX6 (Homo sapiens, UniProt O95475 114-200, L143M)
T7 sequence: T2 sequence with L30M, I54L

SIX6 [25] = biological target: T8, SIX6 (Homo sapiens, UniProt O95475 114-200, L143I)
T8 sequence: T2 sequence with L30I, I54L

SIX6 [26] = biological target: T9, SIX6 (Homo sapiens, UniProt O95475 114-200, T165G)
T9 sequence: T2 sequence with T52G, I54L

SIX6 [27] = biological target: T10, SIX6 (Homo sapiens, UniProt O95475 114-200, T139Q)
T10 sequence: T2 sequence with T26Q, I54L

SIX6 [28] = biological target: T11, SIX6 (Homo sapiens, UniProt O95475 114-200, T165A)
T11 sequence: T2 sequence with T52A, I54L

SIX6 [29] = biological target: T12, SIX6 (Homo sapiens, UniProt O95475 114-200, L167V)
T12 sequence: T2 sequence with I54V

PROP1 [30] = biological target: PROP1 (Homo sapiens, UniProt O75360 56-141)
SIX6 [31] = biological target: T13, SIX6 (Homo sapiens, UniProt O95475 114-200)
T13 sequence: T2 sequence with I54L

PROP1 [32] = biological target: PROP1 (Homo sapiens, UniProt O75360 56-141, R99H)
SIX6 [33] = biological target: T14, SIX6 (Homo sapiens, UniProt O95475 114-200, T165I)
T14 sequence: T2 sequence with T52I, I54L

PROP1 [34] = biological target: PROP1 (Homo sapiens, UniProt O75360 56-141, F88S)
PRRX1 [35] = biological target: PRRX1 (Homo sapiens, UniProt P54821 80-166, F113S)
PITX2 = PITX2 (Homo sapiens, UniProt Q99697 72-157)
PRRX1 [36] = biological target: PRRX1 (Homo sapiens, UniProt P54821 80-166)
Chain of PRRX1 (Homo sapiens, UniProt P54821 80-166) (P54821 80-166): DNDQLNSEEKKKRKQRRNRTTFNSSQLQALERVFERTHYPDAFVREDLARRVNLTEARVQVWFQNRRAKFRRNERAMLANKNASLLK

Chain of HESX1 (Homo sapiens, UniProt Q9UBX0 95-180, R109Q) (Q9UBX0 95-180 R109Q): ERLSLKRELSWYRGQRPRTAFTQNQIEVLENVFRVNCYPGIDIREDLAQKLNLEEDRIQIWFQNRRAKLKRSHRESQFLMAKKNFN
Chain of HESX1 (Homo sapiens, UniProt Q9UBX0 95-180, R165K) (Q9UBX0 95-180 R165K): as the sequence (Q9UBX0 95-180 R109Q) above, with Q15R, R71K counted along it
Chain of HESX1 (Homo sapiens, UniProt Q9UBX0 95-180, P111T) (Q9UBX0 95-180 P111T): as the sequence (Q9UBX0 95-180 R109Q) above, with Q15R, P17T counted along it
Chain of HESX1 (Homo sapiens, UniProt Q9UBX0 95-180) (Q9UBX0 95-180): as the sequence (Q9UBX0 95-180 R109Q) above, with Q15R counted along it
Chain of HESX1 (Homo sapiens, UniProt Q9UBX0 95-180, F115L) (Q9UBX0 95-180 F115L): as the sequence (Q9UBX0 95-180 R109Q) above, with Q15R, F21L counted along it
Chain of ALX1 (Homo sapiens, UniProt Q15699 118-204, L144R) (Q15699 118-204 L144R): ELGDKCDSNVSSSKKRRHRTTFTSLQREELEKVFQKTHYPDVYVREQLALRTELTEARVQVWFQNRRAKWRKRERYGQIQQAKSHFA
Chain of ALX1 (Homo sapiens, UniProt Q15699 118-204) (Q15699 118-204): as the sequence (Q15699 118-204 L144R) above, with R27L counted along it
Chain of HOXC10 (Homo sapiens, UniProt Q9NYD6 254-340) (Q9NYD6 254-340): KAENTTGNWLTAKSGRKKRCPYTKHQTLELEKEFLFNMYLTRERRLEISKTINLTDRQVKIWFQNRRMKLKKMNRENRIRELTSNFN
Chain of ALX1 (Homo sapiens, UniProt Q15699 118-204, L144V) (Q15699 118-204 L144V): as the sequence (Q15699 118-204 L144R) above, with R27V counted along it
Chain of HOXC10 (Homo sapiens, UniProt Q9NYD6 254-340, K271E) (Q9NYD6 254-340 K271E): as the sequence (Q9NYD6 254-340) above, with K18E counted along it
Chain of PROP1 (Homo sapiens, UniProt O75360 56-141, F88S) (O75360 56-141 F88S): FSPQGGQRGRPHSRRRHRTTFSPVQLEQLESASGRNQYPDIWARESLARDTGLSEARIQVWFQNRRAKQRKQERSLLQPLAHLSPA
Chain of HOXA2 (Homo sapiens, UniProt O43364 129-215) (O43364 129-215): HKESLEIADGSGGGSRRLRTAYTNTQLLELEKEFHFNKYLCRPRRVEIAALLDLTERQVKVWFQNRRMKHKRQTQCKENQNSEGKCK
Chain of HOXA4 (Homo sapiens, UniProt Q00056 201-287, W262R) (Q00056 201-287 W262R): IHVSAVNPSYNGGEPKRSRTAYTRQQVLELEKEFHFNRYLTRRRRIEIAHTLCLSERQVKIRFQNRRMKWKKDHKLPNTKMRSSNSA
Chain of HOXA2 (Homo sapiens, UniProt O43364 129-215, R185T) (O43364 129-215 R185T): as the sequence (O43364 129-215) above, with R57T counted along it
Chain of PROP1 (Homo sapiens, UniProt O75360 56-141, R99H) (O75360 56-141 R99H): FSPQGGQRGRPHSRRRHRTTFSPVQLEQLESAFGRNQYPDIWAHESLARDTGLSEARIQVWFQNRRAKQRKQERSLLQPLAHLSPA
Chain of HOXA4 (Homo sapiens, UniProt Q00056 201-287, W262F) (Q00056 201-287 W262F): as the sequence (Q00056 201-287 W262R) above, with R62F counted along it
Chain of HOXA2 (Homo sapiens, UniProt O43364 129-215, R185K) (O43364 129-215 R185K): as the sequence (O43364 129-215) above, with R57K counted along it
Chain of PROP1 (Homo sapiens, UniProt O75360 56-141) (O75360 56-141): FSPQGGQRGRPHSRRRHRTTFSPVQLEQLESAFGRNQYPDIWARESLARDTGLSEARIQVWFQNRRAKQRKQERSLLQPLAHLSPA
Chain of HOXA4 (Homo sapiens, UniProt Q00056 201-287) (Q00056 201-287): as the sequence (Q00056 201-287 W262R) above, with R62W counted along it
Chain of PRRX1 (Homo sapiens, UniProt P54821 80-166, F113S) (P54821 80-166 F113S): as the sequence (P54821 80-166) above, with F34S counted along it
Chain of HOXA2 (Homo sapiens, UniProt O43364 129-215, Y150S) (O43364 129-215 Y150S): as the sequence (O43364 129-215) above, with Y22S counted along it
Chain of HOXA4 (Homo sapiens, UniProt Q00056 201-287, R217L) (Q00056 201-287 R217L): as the sequence (Q00056 201-287 W262R) above, with R17L, R62W counted along it

## GCAGGCGC
HESX1 [1]
  binding signal: 6.11 upbm affinity estimate (log intensity, higher = more binding, comparable within an allelic series)
HOXA4 [2]
  binding signal: 9.8 upbm affinity estimate (log intensity, higher = more binding, comparable within an allelic series)
HOXC10 [3]
  binding signal: 9.86 upbm affinity estimate (log intensity, higher = more binding, comparable within an allelic series)
HESX1 [4]
  binding signal: 5.98 upbm affinity estimate (log intensity, higher = more binding, comparable within an allelic series)
HOXA2 [5]
  binding signal: 6.79 upbm affinity estimate (log intensity, higher = more binding, comparable within an allelic series)
HOXA4 [6]
  binding signal: 9.64 upbm affinity estimate (log intensity, higher = more binding, comparable within an allelic series)
NKX2-6
  binding signal: 9.36 upbm affinity estimate (log intensity, higher = more binding, comparable within an allelic series)
ALX1 [7]
  binding signal: 5.82 upbm affinity estimate (log intensity, higher = more binding, comparable within an allelic series)
HOXA2 [8]
  binding signal: 10 upbm affinity estimate (log intensity, higher = more binding, comparable within an allelic series)
ALX1 [9]
  binding signal: 5.84 upbm affinity estimate (log intensity, higher = more binding, comparable within an allelic series)
HOXA4 [10]
  binding signal: 9.74 upbm affinity estimate (log intensity, higher = more binding, comparable within an allelic series)
HOXC10 [11]
  binding signal: 9.87 upbm affinity estimate (log intensity, higher = more binding, comparable within an allelic series)
HESX1 [12]
  binding signal: 6.31 upbm affinity estimate (log intensity, higher = more binding, comparable within an allelic series)
HESX1 [13]
  binding signal: 6.16 upbm affinity estimate (log intensity, higher = more binding, comparable within an allelic series)
HESX1 [14]
  binding signal: 6.37 upbm affinity estimate (log intensity, higher = more binding, comparable within an allelic series)
HOXA2 [15]
  binding signal: 10.3 upbm affinity estimate (log intensity, higher = more binding, comparable within an allelic series)
ALX1 [16]
  binding signal: 5.72 upbm affinity estimate (log intensity, higher = more binding, comparable within an allelic series)
HOXA4 [17]
  binding signal: 9.73 upbm affinity estimate (log intensity, higher = more binding, comparable within an allelic series)
HOXA2 [18]
  binding signal: 6.79 upbm affinity estimate (log intensity, higher = more binding, comparable within an allelic series)

## CGCACGCC
HESX1 [1]
  binding signal: 6.51 upbm affinity estimate (log intensity, higher = more binding, comparable within an allelic series)
SIX6 [19]
  binding signal: 8.9 upbm affinity estimate (log intensity, higher = more binding, comparable within an allelic series)
SIX6 [20]
  binding signal: 8.88 upbm affinity estimate (log intensity, higher = more binding, comparable within an allelic series)
HOXC10 [3]
  binding signal: 10.1 upbm affinity estimate (log intensity, higher = more binding, comparable within an allelic series)
SIX6 [21]
  binding signal: 8.95 upbm affinity estimate (log intensity, higher = more binding, comparable within an allelic series)
SIX6 [22]
  binding signal: 8.83 upbm affinity estimate (log intensity, higher = more binding, comparable within an allelic series)
SIX6 [23]
  binding signal: 9.01 upbm affinity estimate (log intensity, higher = more binding, comparable within an allelic series)
SIX6 [24]
  binding signal: 8.91 upbm affinity estimate (log intensity, higher = more binding, comparable within an allelic series)
SIX6 [25]
  binding signal: 8.97 upbm affinity estimate (log intensity, higher = more binding, comparable within an allelic series)
SIX6 [26]
  binding signal: 8.9 upbm affinity estimate (log intensity, higher = more binding, comparable within an allelic series)
HESX1 [4]
  binding signal: 6.47 upbm affinity estimate (log intensity, higher = more binding, comparable within an allelic series)
SIX6 [27]
  binding signal: 8.93 upbm affinity estimate (log intensity, higher = more binding, comparable within an allelic series)
SIX6 [28]
  binding signal: 8.87 upbm affinity estimate (log intensity, higher = more binding, comparable within an allelic series)
HOXC10 [11]
  binding signal: 10 upbm affinity estimate (log intensity, higher = more binding, comparable within an allelic series)
SIX6 [29]
  binding signal: 8.9 upbm affinity estimate (log intensity, higher = more binding, comparable within an allelic series)
PROP1 [30]
  binding signal: 6.43 upbm affinity estimate (log intensity, higher = more binding, comparable within an allelic series)
HESX1 [12]
  binding signal: 6.54 upbm affinity estimate (log intensity, higher = more binding, comparable within an allelic series)
SIX6 [31]
  binding signal: 8.9 upbm affinity estimate (log intensity, higher = more binding, comparable within an allelic series)
PROP1 [32]
  binding signal: 6.77 upbm affinity estimate (log intensity, higher = more binding, comparable within an allelic series)
SIX6 [33]
  binding signal: 8.9 upbm affinity estimate (log intensity, higher = more binding, comparable within an allelic series)
HESX1 [13]
  binding signal: 6.43 upbm affinity estimate (log intensity, higher = more binding, comparable within an allelic series)
PROP1 [34]
  binding signal: 6.63 upbm affinity estimate (log intensity, higher = more binding, comparable within an allelic series)
HESX1 [14]
  binding signal: 6.48 upbm affinity estimate (log intensity, higher = more binding, comparable within an allelic series)

## CCATAATA
HESX1 [1]
  binding signal: 8.68 upbm affinity estimate (log intensity, higher = more binding, comparable within an allelic series)
HESX1 [4]
  binding signal: 8.79 upbm affinity estimate (log intensity, higher = more binding, comparable within an allelic series)

## AGCCGGTC
HESX1 [1]
  binding signal: 6.51 upbm affinity estimate (log intensity, higher = more binding, comparable within an allelic series)
HESX1 [4]
  binding signal: 6.44 upbm affinity estimate (log intensity, higher = more binding, comparable within an allelic series)
NKX2-6
  binding signal: 9.54 upbm affinity estimate (log intensity, higher = more binding, comparable within an allelic series)
HESX1 [12]
  binding signal: 6.51 upbm affinity estimate (log intensity, higher = more binding, comparable within an allelic series)
HESX1 [13]
  binding signal: 6.57 upbm affinity estimate (log intensity, higher = more binding, comparable within an allelic series)
HESX1 [14]
  binding signal: 6.52 upbm affinity estimate (log intensity, higher = more binding, comparable within an allelic series)

## CAATAATG
HESX1 [1]
  binding signal: 8.97 upbm affinity estimate (log intensity, higher = more binding, comparable within an allelic series)
HESX1 [4]
  binding signal: 9.26 upbm affinity estimate (log intensity, higher = more binding, comparable within an allelic series)

## ACGGAAGG
HESX1 [1]
  binding signal: 6.5 upbm affinity estimate (log intensity, higher = more binding, comparable within an allelic series)
PRRX1 [35]
  binding signal: 9.38 upbm affinity estimate (log intensity, higher = more binding, comparable within an allelic series)
HESX1 [4]
  binding signal: 6.36 upbm affinity estimate (log intensity, higher = more binding, comparable within an allelic series)
ALX1 [7]
  binding signal: 6.56 upbm affinity estimate (log intensity, higher = more binding, comparable within an allelic series)
PITX2
  binding signal: 7.95 upbm affinity estimate (log intensity, higher = more binding, comparable within an allelic series)
ALX1 [9]
  binding signal: 6.44 upbm affinity estimate (log intensity, higher = more binding, comparable within an allelic series)
HESX1 [12]
  binding signal: 6.53 upbm affinity estimate (log intensity, higher = more binding, comparable within an allelic series)
HESX1 [13]
  binding signal: 6.63 upbm affinity estimate (log intensity, higher = more binding, comparable within an allelic series)
HESX1 [14]
  binding signal: 6.5 upbm affinity estimate (log intensity, higher = more binding, comparable within an allelic series)
ALX1 [16]
  binding signal: 6.35 upbm affinity estimate (log intensity, higher = more binding, comparable within an allelic series)
PRRX1 [36]
  binding signal: 9.17 upbm affinity estimate (log intensity, higher = more binding, comparable within an allelic series)
